# Measured values: PubChem BioAssay (NCATS)
# Inconclusive results are not listed. Entries that show only a call come without a potency. Activity calls are given as the source filed them. Unless noted, calls follow the shape of the dose curve; as a rule, active = well fitted curve in the direction sought with a large enough effect; inconclusive = small, poorly fitted or top-dose-only effect, or another doubt; inactive = no such curve, though single readings can be large; an effect the other way counts as inactive or inconclusive.
# How the values were obtained:
# [1] = target: Bile acid receptor (Homo sapiens) (UniProt Q96RI1); assay: qHTS assay for small molecule agonists of farnesoid X receptor signaling (AID 588527; calls by dose curve); conditions: HEK293T FXR-UAS-bla, beta-lactamase ratio, 16 h; activation: stronger effect = higher value
# Outline: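 FXR-UAS-bla HEK293T cells (10% dialyzed FBS) preincubated 5-7 h at 37 C, then compounds at up to 92 uM for 16 h at 37 C. CCF4 beta-lactamase read-out after 2 h RT. Normalized to chenodeoxycholic acid (100 uM) and DMSO; Hill fit gave EC50 and efficacy.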
# [2] = target: Peroxisome proliferator-activated receptor delta (Homo sapiens) (UniProt Q03181); assay: qHTS assay for small molecule agonists of peroxisome proliferator-activated receptor delta signaling (AID 588534; calls by dose curve); conditions: HEK293T PPARdelta-UAS-bla, beta-lactamase ratio, 18 h; series mostly up to 76.7 µM
# Outline: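 Reporter cells were plated and held 5 hrs at 37 C before compounds were added. After 18 hrs at 37 C, CCF4 dye was loaded for 2 hrs at RT and fluorescence measured.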
# [3] = target: Vitamin D3 receptor (Homo sapiens) (UniProt P11473); assay: qHTS assay for small molecule agonists of vitamin D receptor signaling (AID 588543; calls by dose curve); conditions: HEK293T VDR-UAS-bla, beta-lactamase ratio, 16 h; series mostly up to 76.8 µM
# Outline: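 Measured: β-lactamase reporter activity (CCF4, 405 nm excitation, 460/530 nm emission) in HEK293T VDR-UAS-bla cells after 16 h compound exposure at 37 °C. Normalization against 50 nM 1α,25-dihydroxyvitamin D3 and DMSO; Hill-fit EC50.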
# [4] = qHTS assay for small molecule antagonists of retinoid X receptor alpha signaling (AID 588546); conditions: HEK293T RXRa-UAS-bla, beta-lactamase ratio, antagonist mode; measured here: W530 green channel, cytotoxicity proxy;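 also: cells stimulated with 9-cis-retinoic acid as agonist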
# Outline: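 Beta-lactamase reporter inhibition, read as CCF4 fluorescence ratio (ex 405, em 460/530 nm) after 2 h at RT. HEK293T UAS-bla cells, 2500/well, were stimulated with 9-cis-RA at 500 or 100 nM final alongside test compound for 18 h at 37 C.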
# [5] = qHTS assay for environmental chemicals that activate the Aryl hydrocarbon Receptor (AhR) signaling pathway (AID 651777); conditions: 1A2-DRE human hepatoma cells, luciferase, 24 h; activation: stronger effect = higher value; also: nearly all actives have a fitted effect of over 15% in size
# Outline: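 Measured luciferase activity, read 30 min after One-Glo addition at room temperature, from human hepatoma cells bearing a dioxin response element–CYP1A2 promoter reporter and exposed to compound for 24 hr at 37 C.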
# [6] = target: Peroxisome proliferator-activated receptor alpha (Homo sapiens) (UniProt Q07869); assay: qHTS assay for small molecule agonists of the peroxisome proliferator-activated receptor alpha (PPARalpha) signaling pathway (AID 651778); conditions: PathHunter PPARalpha complementation, chemiluminescence, 6 h; max response: stronger effect = higher value
# Outline: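 Chemiluminescence from complemented enzyme reported PPARalpha activation in cells after 6 hr of compound treatment at 37 C. The detection reagent was incubated for 60 min at room temperature, and compounds were scored as agonists.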
# [7] = qHTS assay for small molecule agonists of the antioxidant response element (ARE) signaling pathway measured by Nrf2-dependant transcriptional activity - cell viability counter screen (AID 720653; active = well fitted curve in the direction sought with a large enough effect in the repeat runs; an effect the other way counts as inactive or inconclusive; also: potency is read from the fitted curve at half-maximal effect); conditions: ARE-bla HepG2 viability, CellTiter-Glo ATP luminescence, 16 h; max response: stronger effect = lower value
# Outline: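 Cytotoxicity counter screen: intracellular ATP quantified by CellTiter-Glo luminescence in the same ARE-bla HepG2 plates, after 16 h compound exposure and a 2 h beta-lactamase substrate step.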
# [8] = qHTS assay for cell viability of HEK293 cells (AID 743288); conditions: ATP luminescence (CellTiter-Glo), 18 h; max response: stronger effect = lower value; also: nearly all actives have a fitted effect of over 50% in size; also: potency is read from the fitted curve at half-maximal effect
# Outline: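 Luminescent ATP quantitation served as the viability read-out. Cells (parental HEK293, 2,000/well) received compounds after at least 5 h at 37 C and were exposed for 18 h before a 30 min room-temperature reagent step.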
# CP260 = assay: qHTS profiling for inhibitors of Plasmodium falciparum proliferation (AID 504749); also: nearly all actives have a fitted effect of over 60% in size; also: potency is read from the fitted curve at half-maximal effect; conditions: P. falciparum in erythrocytes, SYBR Green DNA, 72 h; series mostly up to 28.7 µM
# Outline: (§1)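 Three-day growth assay of blood-stage parasites in erythrocytes (0.3% parasitemia, 2.5% hematocrit) at 37 C, 5% CO2, quantified by SYBR Green DNA staining after overnight detergent lysis.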
# PC26 = assay: as above; conditions: P. falciparum in erythrocytes, SYBR Green DNA, 72 h; series mostly up to 28.7 µM
# Outline: as §1
# TAB109 = assay: as above; conditions: P. falciparum in erythrocytes, SYBR Green DNA, 72 h; series mostly up to 28.7 µM
# Outline: as §1
# [9] = target: Cytochrome P450 3A4 (Homo sapiens) (UniProt P08684); assay: qHTS Assay for Inhibitors and Substrates of Cytochrome P450 3A4 (AID 884); conditions: recombinant CYP3A4, Luciferin-PPXE luminescence; series mostly up to 57.1 µM; also: nearly all actives have a fitted effect of over 50% in size; also: potency is read from the fitted curve at half-maximal effect
# Outline: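 20 nM human CYP3A4 with 25 uM Luciferin-PPXE (at KM) in 200 mM KPO4, preincubated 10 min with compound; NADPH regeneration started a 60 min RT reaction. Luciferin detected by luminescence, normalized to 57 uM ketoconazole as full inhibition.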
# [10] = Confirmation and Secondary Assay for Modulators of Hemoglobin Beta Chain Splicing at IVS2 654 locus (AID 910); conditions: HeLa EGFP-654 splicing reporter, GFP fluorescence, 48 h; series mostly up to 46.1 µM;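 also: HeLa cells stably carrying EGFP split by mutant beta-globin IVS2-654 intron; per-well total GFP intensity by laser scanning cytometry after 2-day treatment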
# Outline: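 Readout: per-well total peak green fluorescence (488 nm ex, 500–520 nm em) from objects 5–250 µm, reflecting correct splicing of an EGFP-654 reporter. Compounds were applied for 2 days at 37 °C to overnight-plated HeLa EGFP-654 cells; controls were DMSO and 500 nM IVS2-654 PNA.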
# [11] = Confirmation and Secondary Assay for Modulators of Hemoglobin Beta Chain Splicing at IVS2 705 locus (AID 930); conditions: HeLa EGFP-705 splicing reporter, GFP fluorescence, 48 h; series mostly up to 46.1 µM;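 also: HeLa cells stably expressing the EGFP-705 splicing reporter; GFP fluorescence per well restored by corrected splicing of the IVS2-705 intron in EGFP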
# Outline: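 Per-well GFP, captured at 1 x 8 µm resolution with 488 nm excitation, served as the read-out for HeLa EGFP-705 cells incubated 2 days with test compound versus DMSO.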
# DIV17 = assay: qHTS profiling for inhibitors of Plasmodium falciparum proliferation (AID 504749); also: nearly all actives have a fitted effect of over 60% in size; also: potency is read from the fitted curve at half-maximal effect; conditions: P. falciparum in erythrocytes, SYBR Green DNA, 72 h; series mostly up to 28.7 µM
# Outline: as §1
# 7G8 = assay: as above; conditions: P. falciparum in erythrocytes, SYBR Green DNA, 72 h; series mostly up to 28.7 µM
# Outline: as §1
# [12] = target: Cytochrome P450 3A4 (Homo sapiens) (UniProt P08684); assay: qHTS Assay for Activators of Cytochrome P450 3A4 (AID 885); conditions: recombinant CYP3A4, Luciferin-PPXE luminescence, 60 min; series mostly up to 57.1 µM; also: nearly all actives have a fitted effect of over 65% in size
# Outline: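 Human CYP3A4 (20 nM) with Luciferin-PPXE at 25 uM (its KM) in 200 mM KPO4; 10 min compound preincubation, then NADPH regeneration and 60 min reaction at RT. Luciferin read by luminescence; normalized to 57 uM ketoconazole full inhibition.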
# [13] = target: Thyroid hormone receptor beta (Homo sapiens) (UniProt P10828); assay: qHTS assay for small molecule agonists of thyroid hormone receptor beta signaling (AID 588545; calls by dose curve); conditions: TR-UAS-bla GripTite HEK 293, beta-lactamase ratio, agonist mode, 18 h; series mostly up to 76.7 µM
# Outline: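 Beta-lactamase reporter activity under TR response element control is measured in HEK 293 cells after 18 hrs compound exposure. Signal is ratiometric CCF4 fluorescence, 460/530 nm.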
# [14] = target: Thyroid hormone receptor beta (Homo sapiens) (UniProt P10828); assay: qHTS assay for small molecule antagonists of thyroid hormone receptor beta signaling (AID 588547; active = well fitted inhibition curve with a large enough effect in the signal ratio, with a control signal flat, not every such curve was filed as active; the % refers to the signal ratio; also: potency is read from the fitted curve at half-maximal effect;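 as to activity change % (negative = inhibition): cells stimulated with 0.4 nM T3 agonist during compound exposure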); conditions: TR-UAS-bla HEK293, beta-lactamase ratio, antagonist mode, 18 h
# Outline: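 Inhibition of T3-driven (0.4nM final) beta-lactamase reporter activity was measured over 0.59 nM to 92 uM compound after 18 h at 37 C. The cells were GripTite HEK293 TR-UAS-bla in charcoal/dextran-stripped serum, with CCF4 ratio read-out and IC50 from Hill fits.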
# [15] = target: DNA dC->dU-editing enzyme APOBEC-3G (Homo sapiens) (UniProt Q9HC16); assay: qHTS for inhibitors of Vif-A3G interactions: Validation (AID 588379); conditions: Vif-A3G protein interaction assay; series mostly up to 46.1 µM
# Outline: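 HeLa cells stably expressing Vif and A3G-eYFP, 700 cells/well, incubated overnight at 37 deg C, then exposed to compound overnight at 37 deg C. Inhibition of Vif-mediated degradation read as increased yellow fluorescence (Ex 488/Em 500-530) by laser-scanning cytometry.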
# Cytochrome P450 3A4 (Homo sapiens), sequence (P08684 whole entry, looked up): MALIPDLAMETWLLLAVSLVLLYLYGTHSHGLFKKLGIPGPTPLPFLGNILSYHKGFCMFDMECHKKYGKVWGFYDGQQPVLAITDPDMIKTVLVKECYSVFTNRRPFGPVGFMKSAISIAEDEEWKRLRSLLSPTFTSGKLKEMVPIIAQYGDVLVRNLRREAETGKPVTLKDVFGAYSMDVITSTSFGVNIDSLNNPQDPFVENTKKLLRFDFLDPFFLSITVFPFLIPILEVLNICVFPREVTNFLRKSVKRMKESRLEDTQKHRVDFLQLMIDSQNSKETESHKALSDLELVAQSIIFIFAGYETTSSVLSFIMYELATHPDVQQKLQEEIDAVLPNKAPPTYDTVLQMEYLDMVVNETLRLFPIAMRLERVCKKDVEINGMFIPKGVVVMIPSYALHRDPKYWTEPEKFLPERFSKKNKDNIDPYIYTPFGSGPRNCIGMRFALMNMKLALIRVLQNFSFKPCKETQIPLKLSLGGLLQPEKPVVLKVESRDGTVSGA
# Thyroid hormone receptor beta (Homo sapiens), sequence (P10828 whole entry, looked up): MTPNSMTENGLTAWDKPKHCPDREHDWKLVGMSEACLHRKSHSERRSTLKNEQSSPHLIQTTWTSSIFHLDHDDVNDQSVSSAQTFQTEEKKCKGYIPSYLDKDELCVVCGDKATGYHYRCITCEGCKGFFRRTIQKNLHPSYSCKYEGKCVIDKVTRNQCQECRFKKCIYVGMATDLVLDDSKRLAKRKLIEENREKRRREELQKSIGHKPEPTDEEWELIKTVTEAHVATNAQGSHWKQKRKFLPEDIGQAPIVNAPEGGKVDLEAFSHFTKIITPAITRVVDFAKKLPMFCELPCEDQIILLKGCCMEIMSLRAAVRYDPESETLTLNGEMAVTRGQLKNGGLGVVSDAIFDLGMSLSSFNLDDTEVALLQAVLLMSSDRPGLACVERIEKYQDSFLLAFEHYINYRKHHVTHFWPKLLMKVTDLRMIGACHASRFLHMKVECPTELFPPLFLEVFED
# Peroxisome proliferator-activated receptor alpha (Homo sapiens), sequence (Q07869 whole entry, looked up): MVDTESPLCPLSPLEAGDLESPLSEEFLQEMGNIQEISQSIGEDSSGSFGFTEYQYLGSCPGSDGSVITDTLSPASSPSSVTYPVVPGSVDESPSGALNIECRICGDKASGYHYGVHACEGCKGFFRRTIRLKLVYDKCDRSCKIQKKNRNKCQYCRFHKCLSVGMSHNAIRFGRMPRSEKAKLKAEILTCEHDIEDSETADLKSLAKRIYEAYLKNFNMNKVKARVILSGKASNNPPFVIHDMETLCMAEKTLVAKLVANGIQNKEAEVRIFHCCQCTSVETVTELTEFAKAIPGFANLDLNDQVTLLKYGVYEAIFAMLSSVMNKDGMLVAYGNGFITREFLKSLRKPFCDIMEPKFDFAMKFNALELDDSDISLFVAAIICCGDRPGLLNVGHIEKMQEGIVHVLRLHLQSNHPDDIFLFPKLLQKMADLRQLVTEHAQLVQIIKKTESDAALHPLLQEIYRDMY
# Vitamin D3 receptor (Homo sapiens), sequence (P11473 whole entry, looked up): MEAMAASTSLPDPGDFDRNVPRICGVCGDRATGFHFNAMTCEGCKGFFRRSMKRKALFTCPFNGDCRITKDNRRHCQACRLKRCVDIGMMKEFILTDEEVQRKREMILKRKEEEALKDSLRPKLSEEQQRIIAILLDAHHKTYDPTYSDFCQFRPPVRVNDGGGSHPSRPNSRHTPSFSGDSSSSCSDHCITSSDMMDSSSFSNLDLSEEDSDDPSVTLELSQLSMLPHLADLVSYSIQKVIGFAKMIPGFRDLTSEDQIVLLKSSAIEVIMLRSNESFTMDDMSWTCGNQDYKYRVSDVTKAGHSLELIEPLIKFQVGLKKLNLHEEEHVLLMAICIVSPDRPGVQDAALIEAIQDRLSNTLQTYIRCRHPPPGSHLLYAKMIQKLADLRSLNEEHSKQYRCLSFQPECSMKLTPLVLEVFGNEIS
# Peroxisome proliferator-activated receptor delta (Homo sapiens), sequence (Q03181 whole entry, looked up): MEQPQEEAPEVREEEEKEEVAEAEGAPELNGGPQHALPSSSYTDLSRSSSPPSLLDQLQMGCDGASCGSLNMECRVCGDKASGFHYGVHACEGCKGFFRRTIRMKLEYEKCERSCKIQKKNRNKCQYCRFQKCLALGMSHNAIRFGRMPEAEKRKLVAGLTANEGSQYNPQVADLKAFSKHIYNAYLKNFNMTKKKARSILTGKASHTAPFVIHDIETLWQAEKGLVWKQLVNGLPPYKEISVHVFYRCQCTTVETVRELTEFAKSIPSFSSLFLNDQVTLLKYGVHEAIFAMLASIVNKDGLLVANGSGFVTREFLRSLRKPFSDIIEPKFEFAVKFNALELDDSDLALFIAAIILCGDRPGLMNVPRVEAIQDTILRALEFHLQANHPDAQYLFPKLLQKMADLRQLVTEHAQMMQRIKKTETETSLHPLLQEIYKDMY
# Bile acid receptor (Homo sapiens), sequence (Q96RI1 whole entry, looked up): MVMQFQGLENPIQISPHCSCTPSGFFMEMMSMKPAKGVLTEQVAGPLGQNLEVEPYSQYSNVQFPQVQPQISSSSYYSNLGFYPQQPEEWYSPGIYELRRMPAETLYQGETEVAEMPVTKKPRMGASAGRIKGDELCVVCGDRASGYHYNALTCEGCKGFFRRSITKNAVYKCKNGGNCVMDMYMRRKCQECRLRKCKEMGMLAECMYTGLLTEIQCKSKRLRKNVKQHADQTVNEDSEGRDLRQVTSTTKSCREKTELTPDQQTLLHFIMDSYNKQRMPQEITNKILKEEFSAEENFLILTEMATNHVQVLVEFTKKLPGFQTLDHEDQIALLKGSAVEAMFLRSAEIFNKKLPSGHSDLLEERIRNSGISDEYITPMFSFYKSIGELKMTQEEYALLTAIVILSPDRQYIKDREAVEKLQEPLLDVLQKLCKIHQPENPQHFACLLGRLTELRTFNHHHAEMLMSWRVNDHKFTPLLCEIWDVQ
# DNA dC->dU-editing enzyme APOBEC-3G (Homo sapiens), sequence (Q9HC16 whole entry, looked up): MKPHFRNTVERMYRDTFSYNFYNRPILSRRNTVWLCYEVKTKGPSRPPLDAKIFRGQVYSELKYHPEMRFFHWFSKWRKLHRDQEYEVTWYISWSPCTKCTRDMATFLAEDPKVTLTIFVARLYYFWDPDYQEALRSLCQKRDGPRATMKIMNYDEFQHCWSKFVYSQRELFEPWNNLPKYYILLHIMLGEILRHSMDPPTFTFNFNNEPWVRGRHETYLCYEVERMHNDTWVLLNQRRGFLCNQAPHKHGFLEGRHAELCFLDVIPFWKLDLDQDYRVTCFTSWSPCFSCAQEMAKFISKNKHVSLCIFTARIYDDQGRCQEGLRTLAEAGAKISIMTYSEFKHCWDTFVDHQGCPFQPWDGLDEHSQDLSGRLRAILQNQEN
smiles,measurement,setting,value
CC(C)=CC1C(C(=O)OCc2coc(Cc3ccccc3)c2)C1(C)C (centres undefined),activation,[1],3.82% (inactive)
same,outcome,[2],inactive
same,outcome,[3],inactive
same,max response,[4],-14.2%
same,activation,[5],3.96% (inactive)
same,max response,[6],-0.283% (inactive)
same,max response,[7],-23.8% (inactive)
same,max response,[8],0.368% (inactive)
same,Potency,CP260,inactive
same,Potency,PC26,inactive
same,Potency,TAB109,inactive
CN(C)[C@@H](Cc1ccccc1)c1ccccc1,Potency,CP260,inactive
same,Potency,PC26,inactive
same,Potency,TAB109,inactive
C=C1CC2C(CC[C@]3(C)C(=O)CCC23)[C@]2(C)C=CC(=O)C=C12 (some centres undefined),Potency,[9],inactive
same,Potency,[10],inactive
same,outcome,[11],inactive
same,Potency,DIV17,inactive
same,Potency,PC26,inactive
same,Potency,TAB109,inactive
NC(Cc1ccc(Oc2cc(I)c(O)c(I)c2)c(I)c1)C(=O)O (centres undefined),Potency,7G8,inactive
same,Potency,CP260,inactive
same,Potency,DIV17,inactive
same,Potency,PC26,inactive
same,Potency,TAB109,inactive
COC(=O)C1C(OC(=O)c2ccccc2)CC2CCC1N2C (centres undefined),Potency,7G8,inactive
same,Potency,CP260,inactive
same,Potency,DIV17,inactive
same,Potency,PC26,inactive
same,Potency,TAB109,inactive
O=C1CC2OCC=C3CN4CC[C@]56c7ccccc7N1C5C2[C@H]3C[C@H]46 (some centres undefined),Potency,7G8,11.2 µM (active)
same,Potency,CP260,11.2 µM (active)
same,Potency,DIV17,inactive
same,Potency,PC26,inactive
CC(CO)NC(=O)C1C=C2c3cccc4[nH]cc(c34)CC2N(C)C1 (centres undefined),Potency,7G8,inactive
same,Potency,CP260,inactive
same,Potency,PC26,inactive
same,Potency,TAB109,inactive
CCN(CC)C(=O)N[C@@H]1C=C2c3cccc4[nH]cc(c34)C[C@H]2N(C)C1,Potency,7G8,8.91 µM (active)
same,Potency,DIV17,10.7 µM (active)
same,Potency,PC26,12 µM (active)
C[C@@H](N)[C@@H](O)c1ccc(O)c(O)c1,Potency,7G8,inactive
same,Potency,CP260,inactive
same,Potency,DIV17,inactive
same,Potency,PC26,inactive
same,Potency,TAB109,inactive
CC(=O)O[C@H]1C[C@H](O[C@H]2[C@@H](O)CC(O[C@H]3[C@@H](O)C[C@H](O[C@H]4CC[C@@]5(C)[C@H](CC[C@@H]6[C@@H]5CC[C@]5(C)[C@@H](C7=CC(=O)OC7)CC[C@]65O)C4)O[C@@H]3C)O[C@@H]2C)O[C@H](C)[C@H]1O[C@@H]1O[C@H](CO)[C@@H](O)[C@H](O)[C@H]1O (some centres undefined),Potency,CP260,inactive
CC(CO)NC(=O)C1C=C2c3cccc4[nH]cc(c34)C[C@H]2N(C)C1 (some centres undefined),Potency,[9],inactive
same,Potency,[10],inactive
same,outcome,[11],inactive
CC1(C)C(C(Cl)Cl)C2(Cl)C(Cl)C(Cl)C1(Cl)C2(Cl)Cl (centres undefined),Potency,[12],inactive
same,Potency,[10],inactive
same,outcome,[11],inactive
O=C1CC[C@]2(O)C3Cc4ccc(O)c5c4C2(CCN3CC2CC2)C1O5 (some centres undefined),Potency,[9],inactive
same,Potency,[10],inactive
same,outcome,[11],inactive
CNNC,Potency,[12],inactive
same,Potency,[10],inactive
same,outcome,[11],inactive
CSc1nc(NC(C)C)nc(NC(C)C)n1,Potency,[9],inactive
same,Potency,[10],inactive
same,outcome,[11],inactive
same,outcome,[3],inactive
same,Potency,[13],inactive
same,activity change % (negative = inhibition),[14],-0.16% (inactive)
same,activation,[5],-2.16% (inactive)
same,max response,[6],8.44% (inactive)
same,max response,[7],9.37% (inactive)
same,max response,[8],2.18% (inactive)
CC1CC(C)C(=O)[C@H](C(O)CC2CC(=O)NC(=O)C2)C1 (some centres undefined),Potency,[10],inactive
same,outcome,[11],inactive
CCC1C(=O)OC[C@H]1Cc1cncn1C (some centres undefined),Potency,[9],20 µM (active)
same,Potency,[12],inactive
same,Potency,[10],inactive
same,outcome,[11],inactive
COc1ccc(C2Oc3c(I)c(OC)cc(OC)c3CC2O)cc1OC (centres undefined),Potency,[9],3.16 µM (active)
same,Potency,[12],inactive
same,Potency,[10],inactive
same,outcome,[11],inactive
CC(=O)OCC1=C(C(=O)O)N2C(=O)C(NC(=O)CCCC(N)C(=O)O)C2SC1 (centres undefined),Potency,[9],inactive
same,Potency,[10],inactive
same,outcome,[11],inactive
C/C=C1/C[C@@H](C)[C@](O)(CO)C(=O)OCC2=CCN3CC[C@@H](OC1=O)C23 (some centres undefined),Potency,[9],inactive
same,outcome,[15],inactive
N#Cc1c(Cl)c(Cl)c(Cl)c(C#N)c1Cl,Potency,[9],3.16 µM (active)
same,Potency,[12],inactive
same,Potency,[10],inactive
same,outcome,[11],inactive
same,Potency,[13],inactive
same,max response,[4],-33.7%
same,Potency,[14],2.51 µM (active)
same,max response,[6],-3.28% (inactive)
same,Potency,[7],70.8 µM (active)
same,Potency,[8],15.8 µM (active)
